# Source: PubChem BioAssay AID602256 (National Center for Advancing Translational Sciences (NCATS), 2012)
# Results filed as inconclusive are left out. Unmarked numbers belong to inactive results. Calls of active or inactive are those of the source. The call rests on the fitted dose curve; in most records, active means well fitted curve in the direction sought with a large enough effect; inconclusive means small, poorly fitted or top-dose-only effect, or another doubt; inactive means no such curve, though single readings can be large or run the other way.
# Target: Relaxin receptor 1 (Homo sapiens) (UniProt Q9HBX9)
# Experiment: qHTS Assay for Agonists of the Relaxin Receptor RXFP1: RXFP1 SAR
# Conditions: HEK293T-RXFP1 cAMP TR-FRET, 30 min; efficacy: hits give high values
# Description: The relaxin hormone is involved in the variety of biological functions in normal tissues and diseases. The role of relaxin is well-established in female reproduction and parturition, mammary gland and endometrial development, maintenance of myometrial quiescence during pregnancy. Relaxin signaling through its G protein-coupled receptor (GPCR) RXFP1 results in ECM remodeling through regulation of collagen deposition, cell invasiveness, proliferation and overall tissue homeostasis. […] Recombinant human relaxin (rhRlx) is currently being tested in clinical trials as a protective agent in congestive heart failure, in treating severe preeclampsia, and as an anti-fibrotic agent in systemic sclerosis. Upon relaxin binding RXFP1 activation leads to the activation of adenylate cyclase (AC) via Gs. cAMP will activate PKA, which phosphorylates many signaling proteins. Thus, detection of cAMP increase is an easy and reliable indication of relaxin receptor activation. To screen for agonists of the relaxin receptor, a HEK293T cell line stably transfected with RXFP1 was used. RXFP1 activation was assayed by changes in cAMP levels as detected with a time-resolved fluorescence energy transfer (TR-FRET) cAMP detection kit. NIH Chemical Genomics Center [NCGC] NIH Molecular Libraries Probe Production Centers Network [MLPCN] MLPCN Grant: R03 MH085705-01A1 Assay Submitter (PI): Alexander Agoulnik
# This is a cell-based assay for cAMP second messenger response to screen for agonists of the RXFP1 receptor. The assay was conducted in the presence of a PDE4 inhibitor (Ro 20174). The cells were lysed and the cAMP levels were measured with a TR-FRET cAMP kit. Presence of cAMP in the cell lysate disrupts binding between the cryptate-labeled anti-cAMP and d2-labeled cAMP pair, leading to a decrease in the TR-FRET signal. Data were normalized to the controls for basal activity (buffer only) and 100% activity (29 nM porcine relaxin). The EC50 values were determined from concentration-response data modeled with the standard Hill equation 1536-well assay protocol for the HEK293 RXFP1 cAMP assay: (1) Add 3 ul HEK293 RXFP1 cell culture. 2000 cells/well in DMEM/F12, 10% FBS, 1x Pen/Strep (dispensed offline with MultiDrop Combi). (2) Incubate 16-24 hr at 37C, 5% CO2. (3) Add 1 ul 400uM Ro20174 in DPBS, 0.05% BSA, 0.005% Tween 20. (3) Add 23 nl compounds in DMSO solution. Final concentration was 0.5 - 58 uM. (4) Incubate 30 min at 37C, 5% CO2. (5) Add 1 ul cAMP-d2 in lysis buffer (HTRF cAMP HiRange kit, CisBio). (6) Add 1 ul anti-cAMP antibody-cryptate in lysis buffer (HTRF cAMP HiRange kit, CisBio). (7) Incubate 30 min at room temperature. (6) Detect the assay plate in a ViewLux plate reader (PerkinElmer) with Ex=320 nm, Em1=615 nm and Em2=665 nm. Keywords: relaxin, RXFP1, RXFP2, G-protein coupled receptor, cAMP, agonist, high throughput screening, MLSMR, MLSCN, NIH Roadmap, qHTS and NCGC
# Chain of Relaxin receptor 1 (Homo sapiens) (Q9HBX9 whole entry, looked up): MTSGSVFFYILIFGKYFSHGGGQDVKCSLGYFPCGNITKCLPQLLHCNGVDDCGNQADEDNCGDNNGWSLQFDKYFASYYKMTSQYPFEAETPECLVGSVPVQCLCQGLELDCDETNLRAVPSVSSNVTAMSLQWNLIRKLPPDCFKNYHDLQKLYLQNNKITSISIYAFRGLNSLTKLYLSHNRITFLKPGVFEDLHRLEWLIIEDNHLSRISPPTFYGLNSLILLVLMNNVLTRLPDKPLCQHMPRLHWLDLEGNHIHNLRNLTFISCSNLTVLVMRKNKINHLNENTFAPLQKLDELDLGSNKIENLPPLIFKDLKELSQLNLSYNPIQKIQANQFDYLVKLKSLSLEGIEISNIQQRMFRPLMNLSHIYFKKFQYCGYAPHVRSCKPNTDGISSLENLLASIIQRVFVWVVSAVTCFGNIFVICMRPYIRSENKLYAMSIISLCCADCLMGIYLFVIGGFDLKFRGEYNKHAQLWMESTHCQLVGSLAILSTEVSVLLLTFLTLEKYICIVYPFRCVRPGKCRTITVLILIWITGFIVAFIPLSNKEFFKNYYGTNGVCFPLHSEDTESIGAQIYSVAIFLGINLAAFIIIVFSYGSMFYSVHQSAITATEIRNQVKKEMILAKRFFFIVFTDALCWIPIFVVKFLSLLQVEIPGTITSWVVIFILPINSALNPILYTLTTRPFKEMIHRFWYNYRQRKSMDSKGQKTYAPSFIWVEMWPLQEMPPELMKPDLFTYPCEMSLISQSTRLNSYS
Structure (SMILES),Potency,efficacy
O=C(Nc1cccc(C(F)(F)F)c1)c1ccccc1NC(=O)C1CCCCCC1,2.11 µM (active),–
COc1ccccc1C(=O)Nc1ccccc1C(=O)Nc1cccc(S(=O)(=O)C(F)(F)F)c1,0.188 µM (active),–
O=C(Nc1cccc(F)c1)c1ccccc1NC(=O)C1CCCCC1,13.3 µM (active),–
O=C(Nc1cccc(C(F)(F)F)c1)c1ccccc1NC(=O)C1CC1,8.38 µM (active),–
COc1cccc(OC)c1C(=O)Nc1ccccc1C(=O)Nc1cccc(C(F)(F)F)c1,7.47 µM (active),–
COc1ccccc1C(=O)Nc1ccc(C(=O)Nc2cccc(C(F)(F)F)c2)cc1,–,-2.02%
O=C(Nc1cccc(C(F)(F)F)c1)c1ccccc1NC(=O)C1CCCCC1,1.88 µM (active),–
CSc1cccc(NC(=O)c2ccccc2NC(=O)C2CCCCC2)c1,5.29 µM (active),–
CCOc1ccccc1C(=O)Nc1sccc1C(=O)Nc1cccc(S(=O)(=O)C(F)(F)F)c1,2.36 µM (active),–
CCOc1ccccc1C(=O)Nc1ccccc1CNc1cccc(S(=O)(=O)C(F)(F)F)c1,2.65 µM (active),–
O=C(Nc1cccc(-c2cccc(C(F)(F)F)c2)c1)c1ccccc1NC(=O)C1CCCCC1,–,15%
O=C(Nc1cccc(S(=O)(=O)C(F)(F)F)c1)c1ccccc1NC(=O)C1CCCCC1,1.06 µM (active),–
O=C(Nc1ccccc1C(=O)Nc1cccc(C(F)(F)F)c1)c1cccnc1,5.93 µM (active),–
Cc1ccccc1C(=O)Nc1ccccc1C(=O)Nc1cccc(C(F)(F)F)c1,4.2 µM (active),–
COCCOc1ccccc1C(=O)Nc1ccccc1C(=O)Nc1cccc(C(F)(F)F)c1,0.747 µM (active),–
COc1ccc(C(=O)Nc2ccccc2C(=O)Nc2cccc(C(F)(F)F)c2)cc1,9.4 µM (active),–
CCCCC(=O)Nc1ccccc1C(=O)Nc1cccc(C(F)(F)F)c1,5.29 µM (active),–
COc1ccccc1C(=O)Nc1ccccc1C(=O)Nc1cccc(SC(F)(F)F)c1,0.297 µM (active),–
CCSc1ccccc1C(=O)Nc1ccccc1C(=O)Nc1cccc(S(=O)(=O)C(F)(F)F)c1,0.529 µM (active),–
O=C(Nc1cccc(C(F)(F)F)c1)c1ccccc1NC(=O)c1ccccc1OC(F)(F)F,1.18 µM (active),–

Structure (SMILES),Potency,efficacy
CCC(CC)C(=O)Nc1ccccc1C(=O)Nc1cccc(C(F)(F)F)c1,5.29 µM (active),–
COc1ccccc1-c1ccccc1C(=O)Nc1cccc(C(F)(F)F)c1,–,-3.31%
COc1ccccc1Nc1ccccc1C(=O)Nc1cccc(C(F)(F)F)c1,4.71 µM (active),–
COc1ccccc1C(=O)N(C)c1ccccc1C(=O)Nc1cccc(C(F)(F)F)c1,–,-2.4%
CCCCOc1ccccc1C(=O)Nc1ccccc1C(=O)Nc1cccc(S(=O)(=O)C(F)(F)F)c1,0.0471 µM (active),–
CCOc1ccccc1C(=O)Nc1ccccc1C(=O)Nc1cccc(C(F)(F)F)c1,0.265 µM (active),–
O=C(Nc1cccc(Br)c1)c1ccccc1NC(=O)C1CCCCC1,2.65 µM (active),–
COc1ccccc1C(=O)N(C)c1ccccc1C(=O)N(C)c1cccc(C(F)(F)F)c1,–,0.957%
CN(C)CCOc1ccccc1C(=O)Nc1ccccc1C(=O)Nc1cccc(C(F)(F)F)c1,3.74 µM (active),–
CCOc1ccccc1C(=O)Nc1ncccc1C(=O)Nc1cccc(S(=O)(=O)C(F)(F)F)c1,1.67 µM (active),–
O=C(Nc1ccccc1C(=O)Nc1cccc(C(F)(F)F)c1)c1ccccc1,1.33 µM (active),–
CCOc1ccccc1C(=O)Nc1cccnc1C(=O)Nc1cccc(S(=O)(=O)C(F)(F)F)c1,4.71 µM (active),–
O=C(Nc1cccc(Cl)c1)c1ccccc1NC(=O)C1CCCCC1,3.34 µM (active),–
COc1ccccc1C(=O)Nc1cccc(C(=O)Nc2cccc(C(F)(F)F)c2)c1,–,1.37%
CCOc1ccccc1S(=O)(=O)Nc1ccccc1C(=O)Nc1cccc(S(=O)(=O)C(F)(F)F)c1,–,-2.44%
O=C(Nc1cccc(S(=O)(=O)C(F)(F)F)c1)c1ccccc1NC(=O)c1ccccc1OCC(F)(F)F,0.0666 µM (active),–
O=C(NCc1cccc(C(F)(F)F)c1)c1ccccc1NC(=O)C1CCCCC1,–,4.71%
O=C(Nc1cccc(C(F)(F)F)c1)c1ccccc1NC(=O)C1CCCC1,2.36 µM (active),–
O=C(Nc1cccc(C(F)(F)F)c1)c1ccccc1NC(=O)C1CCC1,2.97 µM (active),–
COc1cccc(C(=O)Nc2ccccc2C(=O)Nc2cccc(C(F)(F)F)c2)c1,1.88 µM (active),–
